Measured values reported in PubChem BioAssay AID2253 (Southern Research Specialized Biocontainment Screening …, 2010).
The whole screen tested about 2,200 compounds, of which about 1,300 (59%) were called active. No rule for the calls is given here. The set was probably picked from earlier hits. Only a sample is shown. Entries with a potency or affinity are not part of this list.

Assay: human monocytic cell viability reduction – S. typhimurium screen hits, cytotoxicity control for Salmonella PhoP regulon inhibitors, dose response (AID 2253)
Conditions: THP-1 viability, CellTiter-Glo luminescence, 72 h; series mostly up to 50 µM

| Structure (SMILES) | outcome |
| --- | --- |
| CC(C)(C)c1ccc(C2CC2C(=O)N/N=C\c2cc3ccccc3nc2Cl)cc1 (stereo not given) | inactive |
| CCn1c(SCC(=O)N2CCCCC2)nc(O)cc1=O | inactive |
| O=C(NCc1cccnc1)c1cc2ccccc2oc1=O | inactive |
| CCCc1cc(C(=O)Cc2ccc(C(=O)OCC)o2)c(O)cc1O | inactive |
| CCOC(=O)N1CCN(c2nc(C)c3c(n2)CCCC3=O)CC1 | inactive |
| CCCCn1c(-c2ccccc2)nc2c(=O)n(C)c(=O)[nH]c21 | inactive |
| CCN(CC)CCNC(=O)c1cn(CC)c2cc(N3CCN(C(=O)c4ccco4)CC3)c(F)cc2c1=O | inactive |
| O=C1C2CCCN2c2ccc(S(=O)(=O)N3CCOCC3)cc2N1Cc1ccccc1F (stereo not given) | inactive |
| Cc1ccc(Oc2ccc3c(c2)C(=O)N(c2ccc(S(=O)(=O)Nc4nccs4)cc2)C3=O)cc1 | inactive |
| CCCS(=O)(=O)N1CCCC(C(=O)N2CCN(c3ccccn3)CC2)C1 (stereo not given) | inactive |
| N=c1scc(-c2ccccc2)n1/N=C/c1ccco1 | inactive |
| CCCCn1c(O)c(C(CC)=Nc2ccc3c(c2)CCC3)c(=O)[nH]c1=O | inactive |
| Cc1cccc(-n2c(N)cc(=O)[nH]c2=S)c1 | inactive |
| O=C(O)C1CC=CCC1C(=O)NC12CC3CC(CC(C3)C1)C2 (stereo not given) | inactive |
| COC(=O)c1cc(C#N)c(Oc2ccccc2OC)nc1C | inactive |
| CN(CCO)Cc1csc2ccc(Br)cc12 | inactive |
| CCn1c(CNC(=O)c2cccc(C)c2)nc2ccccc21 | inactive |
| Nc1c(-c2ccccc2)cnn1-c1cccc([N+](=O)[O-])c1 | inactive |
| Cc1ccc(C)n1-c1cc([N+](=O)[O-])ccc1-n1ccnc1 | inactive |
| NC(=O)c1c(NC(=O)CN2C(=O)CCC2=O)sc2c1CCCCC2 | inactive |
| CC(C)(C)C1CCc2c(sc(NC(=O)c3cccs3)c2C(=O)N2CCCCC2)C1 (stereo not given) | inactive |
| CCOC(=O)c1c(NC(=O)Nc2ccc(C)cc2)sc2c1CCN(C)C2 | inactive |
| C=CCN=C(NC#N)SCc1ccccc1Cl | inactive |

| Structure (SMILES) | outcome |
| --- | --- |
| O=c1cc(-c2ccc([N+](=O)[O-])cc2)nc2cc(-c3ccc(Cl)cc3)[nH]n12 | inactive |
| COC(=O)c1ccc2c(=O)n(CCN3CCOCC3)c(SCC(=O)C(C)(C)C)nc2c1 | inactive |
| COc1ccc(CN2CCOCC2)cc1Br | inactive |
| CC(C)Cc1oc(C(=O)O)cc1CN1CCOCC1 | inactive |
| Cc1ccc(C(=O)Oc2cccc(NC(=O)c3cccs3)c2)cc1S(=O)(=O)N1CCOCC1 | inactive |
| N#Cc1ccc(COC(=O)c2ccc3c(=O)[nH]c(CN4CCOCC4)nc3c2)cc1 | inactive |
| CCOC(=O)c1c(C)[nH]c(C)c1C(=O)COC(=O)/C=C/c1cccc(F)c1 | inactive |
| Cc1ccc(OCC(=O)N2CCN(S(=O)(=O)c3ccccc3)CC2)c([N+](=O)[O-])n1 | inactive |
| CCOC(=O)C(/C=C(\C#N)C(=O)OCC)=C(/N)N1CCN(c2c(C)cccc2C)CC1 | inactive |
| Cc1ccccc1NC(=S)N(CCCN1CCOCC1)Cc1ccccn1 | inactive |
| Brc1ccc2nc3c(n2c1)CCCC3 | inactive |
| CCCCn1c(NCCO)nc2ccccc21 | inactive |
| Nc1ccc(C(=O)OCc2nc3ccccc3[nH]2)cc1 | inactive |
| COc1c(F)c(F)cc2c(=O)c(C(=O)O)cn(C3CC3)c12 | inactive |
| O=C(Cn1nc(C(F)(F)F)c2c1CCCCC2)N1CCOCC1 | inactive |
| CCCNC(=O)COC(=O)CCC(=O)c1ccc(F)cc1 | inactive |
| O=C(c1cc2ncc(Br)cn2n1)N1CCOCC1 | inactive |
| C(=N\N1CCN(C2c3ccccc3-c3ccccc32)CC1)/c1cccs1 | inactive |
| CCn1cc(C(=O)O)c(=O)c2cnc(N3CCN(C(=S)NC(=O)c4ccc(Cl)cc4)CC3)nc21 | inactive |
| CCOc1ccc(-c2noc(CCCC(N)=O)n2)cc1OC | inactive |
| COc1c(N2C[C@@H]3CCCN[C@@H]3C2)c(F)cc2c(=O)c(C(=O)O)cn(C3CC3)c12 | inactive |
| N/C(=N\OC(=O)Cc1ccc(Cl)cc1)c1cccnc1 | inactive |
| COc1cccc(N=Cc2c[nH][nH]c2=O)c1 | inactive |

| Structure (SMILES) | outcome |
| --- | --- |
| Cc1cc2ncn(C3CC(=O)N(Cc4ccc(N5CCCC5=O)cc4)C3=O)c2cc1C (stereo not given) | inactive |
| CC(NC(=O)C1(C)CC1(Br)Br)C(C)(C)C (stereo not given) | inactive |
| CN1/C(=C/C2CC(=O)N(c3cccc4ccccc34)C2=O)C(C)(C)c2ccccc21 (stereo not given) | inactive |
| O=C(OCCN1C(=O)c2ccccc2C1=O)c1ccc(S(=O)(=O)N2CCCCCC2)cc1 | inactive |
| Cc1ccc(NC(=O)CCN2CCc3ccccc3C2)cc1 | inactive |
| CCCCCC(=O)Nc1ccc2ccccc2c1 | inactive |
| C/C(=N\NC(=O)c1c(Cl)c(C)nn1C)c1cccc(NC(=O)COc2ccc(Cl)cc2)c1 | inactive |
| O=S(=O)(NCc1ccccc1)c1cccc(S(=O)(=O)N2CCOCC2)c1 | inactive |
| O=C(Nc1ccc2oc(-c3ccc(Cl)c(Cl)c3)nc2c1)c1ncn[nH]1 | inactive |
| Nc1nc(N)nc(-c2ccccc2)n1 | inactive |
| Nc1cc(N)cc(-c2nc3ccccc3[nH]2)c1 | inactive |
| O=C(O)CCc1nn2c3ccccc3n(CCN3CCCCC3)c2nc1=O | inactive |
| C=CCn1c(SCCOc2ccc(OC)cc2)nnc1C(C)NC(=O)c1ccc(OC)cc1 (stereo not given) | inactive |
| COc1ccc(OCCSc2nnc(-c3ccc(OC)cc3)n2N)cc1 | inactive |
| CC(O)c1ccc(OCCN(C)c2ccccn2)cc1 (stereo not given) | inactive |
| COC(=O)c1ccc(COC(=O)c2ccccn2)cc1 | inactive |
| Cc1ccc(-n2ncc3c(N4CCN(c5ccccc5)CC4)ncnc32)c(C)c1 | inactive |
| COc1cc(NC(=O)CSc2nnnn2Cc2ccc3c(c2)OCO3)cc(OC)c1 | inactive |
| c1ccc(-c2cnn3nnnc3n2)cc1 | inactive |
| CCc1c(C)c2cc(Cl)c(O)c(CN(C)C)c2oc1=O | inactive |
| O=C(CCN1C(=O)c2ccccc2S1(=O)=O)Nc1ccc2c(c1)OCCO2 | inactive |
| CC(=O)c1c(N2CCN(C(=O)C3CCCO3)CC2)nc(=S)n(-c2ccccc2)c1C (stereo not given) | inactive |
| O=C(Nc1ccc(F)cc1)c1ccccc1F | inactive |

| Structure (SMILES) | outcome |
| --- | --- |
| O=C(CCN1C(=O)COc2ccccc21)NCCN1CCOCC1 | inactive |
| COc1ccc(CCNC(=O)c2ccc(CN3CCOCC3)cc2)cc1 | inactive |
| CC1(C)CC(=O)C(/C=N/c2ncccc2C(=O)O)=C(O)C1 | inactive |
| O=C(NC(CO)C(O)c1ccc([N+](=O)[O-])cc1)C(Cl)Cl (stereo not given) | inactive |
| Cc1ccc(-n2c(C)cc(-c3csc(N)n3)c2C)cc1 | inactive |
| Cc1cc(-c2csc(N)n2)c(C)n1C | inactive |
| Cc1ccccc1NC(=O)c1ccc(-n2cncn2)nc1 | inactive |
| O=C1C(c2ccc(F)cc2)N(Cc2ccc3c(c2)OCO3)C(=O)CN1C1CCCCCC1 (stereo not given) | inactive |
| Nc1ccc(Nc2ccccc2)c(Cl)c1 | inactive |
| C/C(=N\n1nnnc1Nc1ccccc1)c1ccc(N)cc1 | inactive |
| CCn1cc(C(=O)O)c(=O)c2cc(F)c(N3CCN(C(=S)NC(=O)c4ccccc4Cl)CC3)cc21 | inactive |
| CSCCC(NC(=O)c1cccc(C)c1)C(=O)OCC(=O)NC(=O)c1cccn1C (stereo not given) | inactive |
| COc1ccc(Cl)cc1-c1nc(SCC(N)=O)n[nH]1 | inactive |
| CC(=O)Nc1ccc(OC(=O)c2cccnc2)cc1 | inactive |
| COC(=O)c1sccc1NC(=O)c1cccnc1 | inactive |
| Cc1cc(-c2csc(NC(=O)c3ccc(S(=O)(=O)N(C)C)cc3)n2)c(C)n1-c1ccccc1 | inactive |
| CC(=O)Nc1ccc(C(=O)Nc2nc(-c3cc(C)n(Cc4ccccc4)c3C)cs2)cc1 | inactive |
| O=C(/C=C/c1ccco1)N/C(=C\c1ccccc1)C(=O)NCCc1nc2ccccc2[nH]1 | inactive |
| Cc1ccc2c(CN3CCC(C)CC3)cc(=O)oc2c1 | inactive |
| N#Cc1nc(-c2ccco2)oc1NCCCN1CCOCC1 | inactive |
| N#CC1=C(N)SC(N)=C(C#N)C1c1ccc([N+](=O)[O-])cc1 | inactive |
| CC1CCCCN1CCNS(=O)(=O)c1ccc2c(c1)oc(=O)n2C (stereo not given) | inactive |
| Cn1nnnc1SCC(=O)NC1CCCCC1 | inactive |

| Structure (SMILES) | outcome |
| --- | --- |
| CC1(C)CC(=O)C2=C(C1)N(Cc1ccccc1)C(=O)C2(O)C(F)(F)F (stereo not given) | inactive |
| C/C(=N/Nc1nc(-c2ccc(Cl)cc2)cs1)c1cccs1 | inactive |
| CCc1c(C)c2cc(Cl)c(O)c(CN3CCCCC3)c2oc1=O | inactive |
| O=C(CCc1ccccc1)Nc1nc2ccc(S(=O)(=O)N3CCOCC3)cc2s1 | inactive |
| O=C(NCc1cn2ccsc2n1)Nc1ccc(Cl)cc1 | inactive |
| COc1ccccc1CNc1nc2nc(C)c(C)c(=O)n2[nH]1 | inactive |
| O=C(c1cnsn1)N1CCN(c2ccccc2)CC1 | inactive |
| O=C1CC(c2ccccc2)n2nc(NC(=O)c3ccccc3)nc2N1 (stereo not given) | inactive |
| Cc1nc(N2CCN(c3ccccc3)CC2)nc2c1C(=O)CC(C)C2 (stereo not given) | inactive |
| CCC(CC)NC(=O)COC(=O)c1ccc(OCC(=O)Nc2ccccc2OC)c(OC)c1 | inactive |
| Cc1ccc(CNC(=O)Nc2cccs2)cc1 | inactive |
| CCn1c(=O)c(=O)[nH]c2cc(C(=O)NCC3CCCCC3)ccc21 | inactive |
| O=C1c2ccccc2C(=O)N1c1cccc(-c2csc(Nc3ccc4c(c3)OCO4)n2)c1 | inactive |
| Oc1ccc(Nc2nc(-c3cccs3)cs2)cc1 | inactive |
| c1ccc2[nH]c(CSc3nccs3)nc2c1 | inactive |
| Cc1nn2c(=O)cc(CSc3nc4ccccc4[nH]3)nc2s1 | inactive |
| Cn1c(COc2ccccc2)nnc1SCc1nc2ccccc2[nH]1 | inactive |
| O=C1NC(=O)C(=C2CCCCCC2)S1 | inactive |
| Cc1ncoc1C(=O)Nc1cccc(Cl)c1 | inactive |
| CS(=O)(=O)c1ccc([C@@H](O)[C@@H](CF)NC(=O)C(Cl)Cl)cc1 | inactive |
| CC(=O)C1=C(C)Nc2ncnn2C1c1ccccc1OCc1ccccc1 (stereo not given) | inactive |
| O=C(c1ccccc1)c1nc2ccccc2n(CCCn2c(=O)c(C(=O)c3ccccc3)nc3ccccc32)c1=O | inactive |
| COC(=O)CN1C(c2ccc(OC)cc2)=Nc2ccc(Cl)cc2C1c1ccccc1 (stereo not given) | inactive |
